Assay results taken from PubChem BioAssay (Tox21).
Records with an inconclusive call do not appear. Active and inactive are the calls of the source. Unless noted, the call rests on the fitted dose curve; in most records, active means well fitted curve in the direction sought with a large enough effect in the repeat runs; inconclusive means weak or mixed curves; inactive means no such curve, though single readings can be large; an effect the other way counts as inactive or inconclusive.

Columns and labels:
[1] = qHTS assay for small molecule agonists of the p53 signaling pathway (AID 651631; calls by dose curve; further: nearly all actives have a fitted effect of over 15% in size)
Procedure, shortened: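 We treat p53RE-bla HCT-116 cells with compounds for 16 h at 37 °C, add LiveBLAzer B/G FRET substrate for 2 h at room temperature, and measure fluorescence intensity.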

[2] = qHTS assay for small molecules that induce genotoxicity in human embryonic kidney cells expressing luciferase-tagged ATAD5 (AID 651632); further: nearly all actives have a fitted effect of over 15% in size
Procedure, shortened: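 Reporter cells (HEK293T) express luciferase-tagged ATAD5, a protein that accumulates after DNA damage. Treat 16 hr at 37C/5% CO2, add Amplite, wait 30 min at RT, and read luminescence.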

[3] = qHTS assay for small molecule agonists of the p53 signaling pathway - cell viability (AID 651633; calls by dose curve;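 further: p53RE-bla HCT reporter cells with a stable beta-lactamase p53 reporter; series mostly up to about 83 µM; nearly all actives have a fitted effect of over 30% in size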)
Procedure, shortened: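 p53RE-bla cells, seeded at 4,000 per well and rested 5 h at 37 C/5% CO2, received compounds in DMSO for 16 h at 37 C. CellTiter-Glo was then added, and luminescence was read after 30 min at room temperature to gauge cytotoxicity.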

[4] = qHTS assay for small molecules that induce genotoxicity in human embryonic kidney cells expressing luciferase-tagged ATAD5 - cell viability (AID 651634; calls by dose curve; further: nearly all actives have a fitted effect of over 25% in size)
Procedure, shortened: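 Seeding of 2,000 HEK293T ATAD5-luciferase cells per well preceded pin-tool compound transfer. Plates sat 15.5 hr at 37C under 5% CO2, then fluorescence was read after 30 min with CellTiter-Fluor.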

[5] = qHTS assay for small molecule disruptors of the mitochondrial membrane potential - cell viability (AID 720634; calls by dose curve;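 further: human HepG2 liver cancer cells; series mostly up to about 83 µM; nearly all actives have a fitted effect of over 20% in size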)
Procedure, shortened: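 Measuring cytotoxicity alongside mitochondrial potential, the screen quantified ATP by luminescence in HepG2 cells after 1 hr compound incubation and a 30 min room-temperature CellTiter-Glo step.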

[6] = qHTS assay to test for compound auto fluorescence at 590 nm (red) in HepG2 cells (AID 720674)
Procedure, shortened: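 Compound auto-fluorescence is scored relative to Rose Bengal sodium, measured at 540/590 nm in live HepG2 cultures after 1 hr compound contact (37 C, 5% CO2).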

[7] = qHTS assay to test for compound auto fluorescence at 460 nm (blue) in HEK293 cells (AID 720678)
Procedure, shortened: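 Measured: blue fluorescence (Ex 405/Em 460 nm) of compound-treated HEK293 cells, incubated overnight at 37C with 5% CO2 and scaled to triamterene equivalents.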

[8] = qHTS assay to test for compound auto fluorescence at 590 nm (red) in HEK293 cells (AID 720679)
Procedure, shortened: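 Using HEK293 cells at 2,000 per well, the screen added 23 nL of each compound after cell attachment and incubated overnight (37C, 5% CO2). The plate reader then captured red-label fluorescence, Ex/Em 540/590nm.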

[9] = qHTS assay to test for compound auto fluorescence at 535 nm (green) in HEK293 cells (AID 720680)
[10] = qHTS assay to test for compound auto fluorescence at 460 nm (blue) in HEK293 cell free culture (AID 720681)
Procedure, shortened: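 Test compounds were pinned into cell-free culture medium (DMEM with 10% FBS) and fluorescence was read directly at Ex/Em 405/460 nm. Signals were expressed as fluorescence equivalents of triamterene, with DMSO vehicle as control.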

[11] = qHTS assay to test for compound auto fluorescence at 535 nm (green) in HEK293 cell free culture (AID 720682)
Procedure, shortened: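 Green-channel intensity (Ex/Em 485/535 nm) was recorded from compound-treated wells containing only DMEM with 10% FBS. Fluorescein provided the equivalency standard.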

[12] = qHTS assay to test for compound auto fluorescence at 590 nm (red) in HEK293 cell free culture (AID 720683)
Procedure, shortened: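 Tox21 10K library compounds were pinned into cell-free DMEM with 10% FBS and fluorescence was read at excitation 540 nm. Activity is expressed as Rose Bengal sodium equivalency.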

[13] = qHTS assay to test for compound auto fluorescence at 590 nm (red) in HepG2 cell free culture (AID 720684)
Procedure, shortened: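 Red fluorescence (540 nm excitation, 590 nm emission) was measured after compound transfer into cell-free MEM supplemented with 10% FBS. Values are equivalencies against Rose Bengal sodium.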

[14] = qHTS assay to test for compound auto fluorescence at 460 nm (blue) in HepG2 cell free culture (AID 720685)
Procedure, shortened: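 Compound (23 nL) or DMSO pinned into cell-free MEM with 10% FBS; blue fluorescence read at 405/460 nm excitation/emission, expressed as auto-fluorescence equivalency to triamterene.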

[15] = qHTS assay to test for compound auto fluorescence at 535 nm (green) in HepG2 cell free culture (AID 720686)
[16] = qHTS assay to test for compound auto fluorescence at 460 nm (blue) in HepG2 cells (AID 720687)
Procedure, shortened: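 Cells (2,000/well in MEM with 10% FBS) attached overnight at 37 C, then were exposed to compound or DMSO for 1 hr at 37 C, 5% CO2. Fluorescence read at Ex/Em 405/460 nm, expressed as triamterene-equivalent signal.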

[17] = qHTS assay for small molecule disruptors of the mitochondrial membrane potential (AID 720635)
Procedure, shortened: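 HepG2 cells (2,000/well) attached overnight at 37C, then took compound for 1 hr at 37C, 5% CO2. Mito-MPS dye was added for 30 min; fluorescence was read at 490/535 nm (monomers) and 540/590 nm (aggregates).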

[18] = qHTS assay to test for compound auto fluorescence at 535 nm (green) in HepG2 cells (AID 720675)
[19] = biological target: Glucocorticoid receptor (Homo sapiens) (UniProt P04150); experiment: qHTS assay to identify small molecule antagonists of the glucocorticoid receptor (GR) signaling pathway (AID 720692; active means well fitted inhibition curve with a large enough effect in the signal ratio in the repeat runs, not every such curve was filed as active; the % refers to the signal ratio)
Chain of Glucocorticoid receptor (Homo sapiens) (P04150 whole entry, looked up): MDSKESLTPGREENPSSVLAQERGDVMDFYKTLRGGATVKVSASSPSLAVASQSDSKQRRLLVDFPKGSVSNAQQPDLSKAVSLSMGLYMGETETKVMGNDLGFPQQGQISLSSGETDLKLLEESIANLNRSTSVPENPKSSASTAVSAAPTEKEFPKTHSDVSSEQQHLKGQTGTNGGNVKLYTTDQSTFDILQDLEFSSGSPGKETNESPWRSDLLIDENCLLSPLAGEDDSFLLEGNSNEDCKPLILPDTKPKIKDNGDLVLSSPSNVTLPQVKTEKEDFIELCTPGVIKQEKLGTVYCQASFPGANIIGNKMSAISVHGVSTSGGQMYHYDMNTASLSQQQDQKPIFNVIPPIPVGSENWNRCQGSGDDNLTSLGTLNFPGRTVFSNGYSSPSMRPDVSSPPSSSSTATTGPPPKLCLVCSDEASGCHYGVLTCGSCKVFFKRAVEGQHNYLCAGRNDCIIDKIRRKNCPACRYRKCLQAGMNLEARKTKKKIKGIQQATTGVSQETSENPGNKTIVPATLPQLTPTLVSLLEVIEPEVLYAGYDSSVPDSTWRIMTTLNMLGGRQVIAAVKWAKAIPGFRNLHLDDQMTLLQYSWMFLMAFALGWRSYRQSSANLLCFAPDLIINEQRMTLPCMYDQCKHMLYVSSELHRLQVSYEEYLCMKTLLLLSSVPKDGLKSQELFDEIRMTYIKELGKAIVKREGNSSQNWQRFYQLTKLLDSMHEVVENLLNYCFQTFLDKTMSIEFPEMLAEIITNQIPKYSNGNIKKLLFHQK
Procedure, shortened: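 Dexamethasone (5 nM final) stimulated a stably integrated GRE-beta-lactamase reporter in HeLa cells during 18 h co-incubation with compounds; signal was quantified as fluorescence intensity of B/G FRET substrate after 2 h.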

[20] = biological target: Glucocorticoid receptor (Homo sapiens) (UniProt P04150); experiment: qHTS assay to identify small molecule agonists of the glucocorticoid receptor (GR) signaling pathway (AID 720691; active means well fitted activation curve with a large enough effect in the signal ratio in the repeat runs, not every such curve was filed as active; the % refers to the signal ratio)
Procedure, shortened: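 Reporter read-out: fluorescence intensity following 2 h room-temperature LiveBLAzer B/G FRET substrate loading. Prior step: GR-bla HeLa cells held 4 h, then treated 18 h at 37 C.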
On the % scale 0 is the no-effect control and ±100 the full control effect.

C[C@H](N)[C@H](O)c1ccc(O)c(O)c1
inactive: Potency [1] | Potency [2] | Potency [3] | Potency [4] | Potency [5] | outcome [6] | outcome [7] | outcome [8] | outcome [9] | outcome [10] | outcome [11] | outcome [12] | outcome [13] | outcome [14] | outcome [15] | outcome [16]

CC[N+]1(C)CCCC(OC(=O)C(O)(c2ccccc2)c2ccccc2)C1 (stereo not drawn)
inactive: Potency [1] | Potency [2] | Potency [3] | Potency [5] | Potency [17] | outcome [6] | outcome [18] | outcome [7] | outcome [8] | outcome [9] | outcome [10] | outcome [11] | outcome [12] | outcome [13] | outcome [14] | outcome [15] | outcome [16] | Potency [19]

CCOc1cccc(C2(N3CCN(c4ccccc4)CC3)CCC(C)CC2)c1 (stereo not drawn)
inactive: Potency [1] | Potency [2] | Potency [3] | Potency [5] | Potency [17] | outcome [6] | outcome [18] | outcome [7] | outcome [8] | outcome [9] | outcome [10] | outcome [11] | outcome [12] | outcome [13] | outcome [14] | outcome [15] | outcome [16] | Potency [19]

CCOC(=O)c1cncn1C(C)c1ccccc1 (stereo not drawn)
inactive: Potency [1] | Potency [2] | Potency [3] | Potency [5] | fluorescence, relative to Rose Bengal [6] -0.315% [at 18.6 µM] | fluorescence, % of fluorescein control [18] 0.021% [at 18.6 µM] | fluorescence, % of triamterene [7] -0.152% [at 18.6 µM] | fluorescence, % of fluorescent control [8] 0.134% [at 18.6 µM] | fluorescence, % of fluorescein [9] -0.183% [at 18.6 µM] | fluorescence, % of fluorescent control [10] -0.0565% [at 18.6 µM] | activity change [11] -0.219% [at 18.6 µM] | fluorescence, % of fluorescent control [12] 0.175% [at 18.6 µM] | fluorescence, % of Rose Bengal [13] 0.117% [at 18.6 µM] | fluorescence, % of fluorescent control [14] -0.0673% [at 18.6 µM] | fluorescence, % of fluorescein control [15] 0.0291% [at 18.6 µM] | fluorescence, % of fluorescent control [16] 0.278% [at 18.6 µM] | Potency [20]

CCCSP(=S)(OCC)Oc1ccc(SC)cc1 (stereo not drawn)
inactive: Potency [1] | Potency [2] | Potency [3] | Potency [4] | outcome [6] | outcome [18] | outcome [7] | outcome [8] | outcome [9] | outcome [10] | outcome [11] | outcome [12] | outcome [13] | outcome [14] | outcome [15] | outcome [16]

CCC(C)Cl (stereo not drawn)
inactive: Potency [1] | Potency [2] | Potency [3] | Potency [5] | Potency [17] | outcome [6] | outcome [18] | outcome [7] | outcome [8] | outcome [9] | outcome [10] | outcome [11] | outcome [12] | outcome [13] | outcome [14] | outcome [15] | outcome [16] | Potency [20] | Potency [19]

Cc1ccc2c(C)cccc2c1
inactive: Potency [1] | Potency [2] | Potency [3] | Potency [4] | Potency [5] | outcome [6] | outcome [18] | outcome [7] | outcome [8] | outcome [9] | outcome [10] | outcome [11] | outcome [13] | outcome [14] | outcome [15] | outcome [16] | Potency [20]

CCOC(=O)C1OC1(C)c1ccccc1 (stereo not drawn)
inactive: Potency [1] | Potency [2] | Potency [3] | Potency [4] | Potency [17] | outcome [6] | outcome [18] | outcome [7] | outcome [8] | outcome [9] | outcome [10] | outcome [11] | outcome [12] | outcome [13] | outcome [14] | outcome [15] | outcome [16] | Potency [19]

CCOP(=S)(OCC)SCSc1cc(Cl)ccc1Cl
inactive: Potency [1] | Potency [2] | Potency [3] | Potency [4] | outcome [6] | outcome [18] | outcome [7] | outcome [8] | outcome [9] | outcome [10] | outcome [11] | outcome [13] | outcome [14] | outcome [15] | outcome [16] | Potency [20]

COC1=CC(=O)O[C@@H](/C=C/c2ccc3c(c2)OCO3)C1
inactive: Potency [1] | Potency [2] | Potency [3] | Potency [4] | Potency [5] | outcome [6] | outcome [18] | outcome [7] | outcome [8] | outcome [9] | outcome [10] | outcome [11] | outcome [13] | outcome [14] | outcome [15] | outcome [16] | Potency [20] | Potency [19]

Cc1nc2ccccc2c(=O)n1-c1ccccc1Cl
inactive: Potency [1] | Potency [2] | Potency [3] | Potency [5] | outcome [6] | outcome [18] | outcome [7] | outcome [8] | outcome [9] | outcome [10] | outcome [11] | outcome [12] | outcome [13] | outcome [14] | outcome [15] | outcome [16] | Potency [20] | Potency [19]

CCCCCCCCCCCCN(C)C
inactive: Potency [1] | Potency [2] | Potency [17] | outcome [6] | outcome [7] | outcome [8] | outcome [9] | outcome [10] | outcome [11] | outcome [12] | outcome [13] | outcome [14] | outcome [15] | outcome [16] | Potency [20] | Potency [19]

CCCCCCCCP(=O)(O)O
inactive: Potency [1] | Potency [2] | Potency [4] | Potency [5] | Potency [17] | outcome [6] | outcome [7] | outcome [8] | outcome [9] | outcome [10] | outcome [11] | outcome [12] | outcome [13] | outcome [14] | outcome [15] | outcome [16] | Potency [20] | Potency [19]

O=C(O)c1cc(I)cc(I)c1I
inactive: Potency [1] | Potency [2] | Potency [4] | Potency [5] | Potency [17] | outcome [6] | outcome [18] | outcome [7] | outcome [8] | outcome [9] | outcome [10] | outcome [11] | outcome [12] | outcome [13] | outcome [14] | outcome [15] | outcome [16] | Potency [19]
